Source: PubChem BioAssay (NCI)
The panel holds about 83,000 compounds, 20% with a hit somewhere; the sample as a whole holds those more often.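 In brief: 96-well plates, 48 h treatment, single concentration, percent growth endpoint.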 Activity calls are given as the source filed them. The calls were made as follows: active = growth percent below 10; inactive = the rest.

Experiments:
Experiment in all cases: NCI-60 one-dose screen, 48 h (100 = growth as untreated, 0 = no growth, -100 = all killed)
NCI-H23 lung = conditions: 10 µM unless noted
NCI-H226 lung = conditions: 10 µM unless noted
NCI-H322M lung = conditions: 10 µM unless noted
HOP-62 NSCLC = conditions: 10 µM unless noted
NCI-H460 lung = conditions: 10 µM unless noted
HOP-92 NSCLC = conditions: 10 µM
NCI-H522 lung = conditions: 10 µM unless noted
A549/ATCC NSCLC = conditions: 10 µM unless noted
786-0 renal = conditions: 10 µM unless noted
COLO 205 colon = conditions: 10 µM unless noted
DU-145 prostate = conditions: 10 µM unless noted
K-562 leukemia = conditions: 10 µM unless noted
MALME-3M melanoma = conditions: 10 µM unless noted
MDA-MB-231 breast = conditions: 10 µM unless noted
RXF 393 renal = conditions: 10 µM unless noted
SF-268 CNS = conditions: 10 µM unless noted
SF-295 CNS = conditions: 10 µM unless noted
SF-539 CNS = conditions: 10 µM unless noted
UACC-257 melanoma = conditions: 10 µM unless noted

Measured: growth

Cc1ccc(-n2c(/C=C3\C(=O)Nc4ccccc43)ccc2CO)cc1
inactive: NCI-H23 lung 80.6% | NCI-H226 lung 88.2% | NCI-H322M lung 103% | HOP-62 NSCLC 72.8% | NCI-H460 lung 80.3% | HOP-92 NSCLC 84.5% | NCI-H522 lung 73.6% | A549/ATCC NSCLC 71.3% | 786-0 renal 101% | COLO 205 colon 91.5% | DU-145 prostate 92.2% | K-562 leukemia 19.2% | MALME-3M melanoma 44% | MDA-MB-231 breast 64% | RXF 393 renal 66.1% | SF-268 CNS 89.5% | SF-295 CNS 69.8% | SF-539 CNS 68.7% | UACC-257 melanoma 85.8%

O=S(=O)(NCCCNc1nccc(-c2[nH]c(-c3ccccc3)nc2-c2ccc(Cl)c(O)c2)n1)c1cccc(F)c1
inactive: NCI-H23 lung 65.5% | NCI-H226 lung 62.8% | NCI-H322M lung 87.9% | HOP-62 NSCLC 75.2% | NCI-H460 lung 55.2% | HOP-92 NSCLC 85.5% | NCI-H522 lung 54.2% | A549/ATCC NSCLC 65.2% | 786-0 renal 100% | COLO 205 colon 87.9% | DU-145 prostate 66.1% | K-562 leukemia 35.3% | MDA-MB-231 breast 60.2% | RXF 393 renal 34.1% | SF-268 CNS 74.3% | SF-295 CNS 47.4% | SF-539 CNS 94.1% | UACC-257 melanoma 25.6%
active: MALME-3M melanoma 2.24%

Cc1ccc(NC(=O)c2ccc(CN3CCOCC3)c(C(F)(F)F)c2)cc1Oc1ccc(-c2[nH]nc3ncnc(N)c23)cc1
inactive: NCI-H23 lung 84.6% | NCI-H226 lung 66% | NCI-H322M lung 72% | HOP-62 NSCLC 86.9% | NCI-H460 lung 66.3% | HOP-92 NSCLC 50.8% | NCI-H522 lung 62.5% | A549/ATCC NSCLC 65.1% | 786-0 renal 69.2% | COLO 205 colon 18.8% | DU-145 prostate 76.9% | K-562 leukemia 20% | MALME-3M melanoma 27.4% | MDA-MB-231 breast 54.3% | RXF 393 renal 40.5% | SF-268 CNS 81.6% | SF-295 CNS 63.2% | SF-539 CNS 49.3% | UACC-257 melanoma 48.7%

NS(=O)(=O)c1ccc(Nc2nc(N/N=C/c3ccccn3)nc(Nc3ccccc3)n2)cc1
inactive: A549/ATCC NSCLC 35.1% | K-562 leukemia 12.3%
active: NCI-H23 lung -7.29% | NCI-H226 lung -49.1% | NCI-H322M lung -9.94% | HOP-62 NSCLC -28.6% | NCI-H460 lung 3.8% | HOP-92 NSCLC -46.6% | NCI-H522 lung -32.6% | 786-0 renal 8.47% | COLO 205 colon -42.1% | DU-145 prostate 4.85% | MALME-3M melanoma -68.2% | MDA-MB-231 breast -29.9% | RXF 393 renal -74% | SF-268 CNS -22% | SF-295 CNS 0.752% | SF-539 CNS -42.1% | UACC-257 melanoma -18.1%
